Laboratory results from PubChem BioAssay (EPA / NIEHS).
Records with an inconclusive call do not appear. Calls of active or inactive are those of the source. How the source made its calls, unless noted: active means hit-call score of the fitted dose curve at least 0.9, where 1 is the maximum; inconclusive means response in the unintended direction; inactive means score below 0.9.

What was measured:
[1] = IUF_NPC1_cytotoxicity_72hr: Cytotoxicity Assessment at 72 hours in the Leibniz Research Institute for Environmental Medicine (IUF) Neural Progenitor Cell Proliferation Assay (NPC1) (AID 2284332);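 further: rising LDH signal means more cytotoxicity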
Method in brief: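 Readout is fluorescence from LDH-dependent resazurin conversion, sampled from culture medium after compound contact lasting 72 h. Each well holds one 0.25-0.35 mm human progenitor sphere kept at 37C, 5% CO2 with EGF and FGF.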

[2] = CCTE_Mundy_HCI_iCellGluta_NOG_NeuronCount: CCTE's Neurite Outgrowth Assay in iCellGluta cells for Neuron Count, Mundy Lab (AID 2284340);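 further: cells fixed about 48 h after compound addition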
Method in brief: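 Neuron count read by automated high-content imaging of Hoechst 33342 and betaIII-tubulin/Alexa Fluor-488 labelling in human iPSC glutamatergic neurons. Activity fitted relative to DMSO.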

[3] = CCTE_Mundy_HCI_iCellGluta_NOG_NeuriteCount: CCTE's Neurite Outgrowth Assay in iCellGluta cells for Neurite Count, Mundy Lab (AID 2284342);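 further: chemical exposure about 48 hours starting 2 hours after plating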
SERPINA7 (gene 6906) = test: CCTE_GLTED_hTBG: CCTE's human Thyroxine-binding Globulin (TBG) Inhibition Assay, Great Lakes Toxicology and Ecology Division (GLTED) Lab (AID 2284343);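 further: active chemicals lower fluorescence versus DMSO baseline by displacing probe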
Method in brief: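 Steps: combine TBG with chemical; incubate 2 hours so that disruptors release ANSA; record fluorescence (380 ex, 475 em). Loss of signal was fitted against DMSO controls.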

[4] = CCTE_Deisenroth_H295R-HTRF_384WELL_ESTRADIOL: CCTE's H295R-HTRF Assay Evaluation of Estradiol Concentration, Deisenroth Lab (AID 2284361; active means hit-call score of the fitted dose curve at least 0.9, where 1 is the maximum; inactive means score below 0.9); conditions: actives raise or lower the signal
Method in brief: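 Estradiol secreted into medium by H295R adrenocortical cells, quantified by HTRF after 48 h dosing over a nine-point 0.001 - 100 uM final range; gain or loss versus DMSO. Parallel ATP-luminescence viability readout; n=5 experiments.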

[5] = CCTE_Deisenroth_H295R-HTRF_384WELL_TESTOSTERONE: CCTE's H295R-HTRF Assay Evaluation of Testosterone Concentration, Deisenroth Lab (AID 2284373; active means hit-call score of the fitted dose curve at least 0.9, where 1 is the maximum; inactive means score below 0.9); conditions: actives raise or lower the signal
Method in brief: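 H295R cells were acclimated 24 h, then exposed 48 h to nine concentrations (0.001–100 uM final) in technical triplicate, n=5. Testosterone in conditioned medium was measured by HTRF (em 620/665 nm). Fitting was bidirectional versus DMSO; CellTiter-Glo viability ran on the same plates.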

[6] = CCTE_Deisenroth_H295R-HTRF_384WELL_CTOX: Cytotoxicity Assessment in CCTE's H295R-HTRF Assay, Deisenroth Lab (AID 2284380)
Method in brief: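 Luminescent ATP viability readout (CellTiter-Glo 2.0), multiplexed on plates used for hormone sampling, after 48 h chemical exposure. Human H295R cells; final concentrations 0.001–100 uM in nine steps, technical triplicates, five experiments; DMSO baseline.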

[7] = VALA_MIGHUV1_ScratchOnly_WoundArea: VALA Sciences human Umbilical Vein Endothelial Cell Migration (MIGHUV) Assay, Area of Scratch Wound Inhibited Recovery (AID 2284336)
Method in brief: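 Wound area remaining after 24 h recovery imaged by Hoechst nuclear fluorescence in scratched HUVEC cultures, chemicals added within 30 min of scratching across a 6-point series. Gain of signal fitted against 0.1% DMSO; cytochalasin D positive control.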

[8] = VALA_TUBIPS_Antagonist_CellCount: Viability Assessment in the VALA Sciences human iPS-derived Endothelial Tubule Formation (TUBIPS) Antagonism Assay (AID 2284335)
[9] = VALA_TUBHUV_Agonist_TubuleLength: VALA Sciences human Umbilical Vein Endothelial Tubule Formation (TUBHUV) Agonism Assay (AID 2284337)
Method in brief: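 Tubule length quantified by CD31 immunofluorescence imaging after fixation. HUVEC-HDF co-cultures (1:3) pre-grown 3 days with 10 ng/ml VEGF, then dosed 3 days in VEGF medium; 0.1 % DMSO vehicle baseline.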

[10] = VALA_TUBIPS_Agonist_CellCount: Viability Assessment in the VALA Sciences human iPS-derived Endothelial Tubule Formation (TUBIPS) Agonism Assay (AID 2284338)
Method: VALA_TUBIPS_Agonist is a cell-based, multiplexed assay that uses human iPS-derived endothelial cells (iPSC). Measurements were taken 72 hours after chemical dosing in a 96-well plate.VALA_TUBIPS_Agonist_CellCount is the one of two assay components measured from the VALA_TUBIPS_Agonist assay. It is designed to make measurements of viability, a form of viability reporter, as detected with fluorescence intensity signals by HCS Fluorescent Imaging technology. Data from the assay component VALA_TUBIPS_Agonist_CellCount was analyzed at the endpoint, VALA_TUBIPS_Agonist_CellCount, in the positive analysis fitting direction relative to DMSO as the negative control and baseline of activity. Using a type of viability reporter, loss-of-signal activity can be used to understand viability. To generalize the intended target to other relatable targets, this assay endpoint is annotated to the cell cycle intended target family, where the subfamily is cell count.
[…]

Question: With [O-][Cl+]O as the molecule, how does the outcome [1] read?
Answer: Its outcome is “inactive”.

Question: What about the outcome [2] of the same molecule?
Answer: The outcome was “inactive”.

Question: And the outcome [3]?
Answer: The outcome was “inactive”.

Question: Which outcome (SERPINA7 (gene 6906)) does the source give for Nc1cc(Cl)cc(C(=O)O)c1Cl here?
Answer: Its outcome is “inactive”.

Question: For O=[N+]([O-])c1ccc(Oc2ccc(Cl)cc2Cl)cc1, which AC50 (SERPINA7 (gene 6906)) is on record?
Answer: The AC50 was 5.39 µM (active).

Question: And the outcome [4]?
Answer: The outcome was “inactive”.

Question: What about the outcome [5] of the same molecule?
Answer: The outcome was “inactive”.

Question: What about the outcome [6] of the same molecule?
Answer: Its outcome is “inactive”.

Question: For c1ccc(N=Nc2ccccc2)cc1, which AC50 (SERPINA7 (gene 6906)) is on record?
Answer: Its AC50 is 50 µM (active).

Question: For COC(=O)Nc1nc2ccccc2[nH]1, which outcome [1] is on record?
Answer: Its outcome is “inactive”.

Question: What about the outcome [2] of the same molecule?
Answer: Its outcome is “inactive”.

Question: What about the outcome [3] of the same molecule?
Answer: The outcome was “inactive”.

Question: With [Cl-].[Cl-].[Hg+2] as the molecule, how does the AC50 (SERPINA7 (gene 6906)) read?
Answer: Its AC50 is 27.6 µM (active).

Question: With Clc1ccc(Cl)c(Cl)c1 as the molecule, how does the outcome [7] read?
Answer: The outcome was “inactive”.

Question: Which AC50 (SERPINA7 (gene 6906)) does the source give for Cc1cc(N=Nc2ccccc2C)ccc1N here?
Answer: The AC50 was 4.38 µM (active).

Question: With CNC(=O)Oc1cccc2c1OC(C)(C)C2 as the molecule, how does the outcome [1] read?
Answer: Its outcome is “inactive”.

Question: What about the outcome [2] of the same molecule?
Answer: The outcome was “inactive”.

Question: And the outcome [3]?
Answer: The outcome was “inactive”.

Question: With COP(=S)(OC)SCN1C(=O)c2ccccc2C1=O as the molecule, how does the outcome [1] read?
Answer: Its outcome is “inactive”.

Question: And the AC50 [2]?
Answer: Its AC50 is 80.7 µM (active).

Question: And the AC50 [3]?
Answer: The AC50 was 83.8 µM (active).

Question: What about the AC50 (SERPINA7 (gene 6906)) of the same molecule?
Answer: The AC50 was 37.5 µM (active).

Question: Which AC50 (SERPINA7 (gene 6906)) does the source give for Nc1ccc(Oc2ccc(N)cc2)cc1 here?
Answer: The AC50 was 25.3 µM (active).

Question: For O=C(Nc1ccccc1)c1ccccc1I, which AC50 (SERPINA7 (gene 6906)) is on record?
Answer: The AC50 was 15.7 µM (active).

Question: Which outcome [1] does the source give for CCCCOC(=O)c1ccccc1C(=O)OCc1ccccc1 here?
Answer: Its outcome is “inactive”.

Question: And the outcome [2]?
Answer: The outcome was “inactive”.

Question: What about the outcome [3] of the same molecule?
Answer: The outcome was “inactive”.

Question: What about the AC50 (SERPINA7 (gene 6906)) of the same molecule?
Answer: Its AC50 is 2.23 µM (active).

Question: For Brc1ccc(Oc2ccccc2)cc1, which AC50 (SERPINA7 (gene 6906)) is on record?
Answer: The AC50 was 45.4 µM (active).

Question: For O=P(OCCCl)(OCCCl)OCCCl, which outcome [1] is on record?
Answer: The outcome was “inactive”.

Question: And the outcome [8]?
Answer: The outcome was “inactive”.

Question: And the outcome [7]?
Answer: Its outcome is “inactive”.

Question: And the outcome [9]?
Answer: The outcome was “inactive”.

Question: Which AC50 (SERPINA7 (gene 6906)) does the source give for CCCCCOC(=O)c1ccccc1C(=O)OCCCCC here?
Answer: The AC50 was 7.46 µM (active).

Question: With Oc1ccc2ccc3cccc4ccc1c2c34 as the molecule, how does the outcome [8] read?
Answer: Its outcome is “inactive”.

Question: And the outcome [9]?
Answer: The outcome was “inactive”.

Question: And the outcome [10]?
Answer: Its outcome is “inactive”.

Question: Which outcome [1] does the source give for OCCOCCO here?
Answer: The outcome was “inactive”.

Question: With Nc1ccc([N+](=O)[O-])cc1 as the molecule, how does the AC50 (SERPINA7 (gene 6906)) read?
Answer: The AC50 was 41.4 µM (active).

Question: What does the source list for CN(C)[C@@H]1C(=O)C(C(N)=O)=C(O)[C@@]2(O)C(=O)C3=C(O)c4c(O)cccc4[C@@](C)(O)[C@H]3C[C@@H]12?
Answer: outcome [2]: inactive; outcome [3]: inactive
